Measured values published in PubChem BioAssay (NCI).
About 83,000 compounds went through this panel and 20% of them were active in at least one assay; those are over-represented in the sample as a whole.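 Results are percent growth after 48 hours of single-concentration exposure. 100 means growth as in untreated cells, lower positive values show inhibition; negative values down to -100 show cell death.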 Values without a mark were called inactive. The source made the active and inactive calls. The calls were made as follows: active = growth percent below 10; inactive = the rest.

system: HOP-62 NSCLC; assay: NCI-60 one-dose screen, 48 h (100 = growth as untreated, 0 = no growth, -100 = all killed); settings: 10 µM unless noted

SMILES | growth
O=C(Nc1ccc(N2CCNCC2)cc1)c1[nH]ncc1Nc1cc(Oc2ccccc2)ncn1 | 3.29% (active)
CS(=O)(=O)Nc1ccc(C(=O)NC(C(=O)NO)c2ccc(-c3cccc(F)c3)cc2)cc1 (centres undefined) | 99.1%
CC[C@]1(O)C[C@@H]2CN(CCc3c([nH]c4ccccc34)[C@@](C(=O)OC)(c3cc4c(cc3OC)N(C)[C@H]3[C@@](O)(C(=O)OC)[C@H](OC(C)=O)[C@]5(CC)C=CCN6CC[C@]43[C@@H]65)C2)C1 | 35%
O=C(CN1C(=O)/C(=C\c2ccc(Cl)cc2)SC1=S)Nc1ncc(Cc2ccc(Cl)cc2)s1 | 105%
CCCCC(O)(c1ccc(Cl)cc1)C(CN1CCOCC1)c1ccc(Cl)cc1 (centres undefined) | 60.1%
O=C(Nc1ccc(C23CC4CC(CC(c5ccccc5)(C4)C2)C3)cc1)c1cccs1 | 119%
O=C(COc1cc(O)c2c(=O)cc(-c3ccccc3)oc2c1)Nc1ccccc1 | 101%
COc1cc(C(=O)Nc2ccc(-c3nc4ccccc4[nH]3)cc2)cc(OC)c1OC | 42.5%
COC(=O)[C@@H]1CCCN1C(=O)[C@H]1CCCN1C(=O)[C@@H](Cc1c[nH]c2ccccc12)NC(=S)Nc1cc(C(F)(F)F)cc(C(F)(F)F)c1 | 65.2%
O=C(CCc1nnc2sc(-c3ccc(Cl)cc3Cl)nn12)c1nc2ncccc2[nH]1 | 2.87% (active)
O=Cc1cc2ccccc2nc1Nc1nccs1 | 62.2%
O=C(CCc1nnc2sc(Cc3ccccc3Cl)nn12)c1nc2ncccc2[nH]1 | 92.3%
NS(=O)(=O)c1ccc(CCN=C=S)cc1 | 101%
CCOc1cc(Cl)c(C(C)NC(=O)c2cccc(OC)c2)cc1OCC (centres undefined) | -11.2% (active)
CN1CCN(Cc2ccc(C(=O)Nc3cncc(C#Cc4cnc5cccnn45)c3)cc2C(F)(F)F)CC1 | 70.9%
COc1ccc2c(c1)C=C1CSCC3=Cc4cc(OC)ccc4OC13O2 | 38.2%
CN1CCN(Cc2ccc(NC(=O)c3cncc(C#Cc4nc(N)nc5[nH]ncc45)c3)cc2C(F)(F)F)CC1 | 122%
COc1cc(C(=O)O/N=C(\N)Cc2cccc3ccccc23)cc(OC)c1OC | 27.6%
Nc1nc(-c2cnccn2)nn1-c1nc2ccccc2s1 | 95.4%
COC(=O)C1=C(C)NC(C)=C(C(=O)OC)C(N2C(=O)CCC2=O)C1 (centres undefined) | 109%
COc1ccc(Br)c(/C=C2\SC(=Nc3ccc(O)cc3)NC2=O)c1 | 96.2%
COc1ccc(Cn2c(Br)c3c(c2Br)-c2nc(NC(=O)c4ccc(OC)cc4)sc2CC3)cc1 | 68.6%
Nc1ncnc(N)c1NC(=O)c1ccc(OCc2ccccc2)cc1 | 104%
CCOc1ccc(-c2nonc2NC(=O)c2cccc(C)c2)cc1OCC | 96.9%
